Where “and” joins values, the source holds several entries; their conditions need not be identical. Identical values can stand only once. Inconclusive results are not listed. Entries that show only a call come without a potency. Some structures have more than one record in an assay (separate samples or runs), and their calls can disagree. Calls of active or inactive are those of the source. The call rests on the fitted dose curve; in most records, active means well fitted curve in the direction sought with a large enough effect in the repeat runs; inconclusive means weak or mixed curves; inactive means no such curve, though single readings can be large; an effect the other way counts as inactive or inconclusive.

A short description of the first assay: A CellTox Green Cytotoxicity Assay to monitor cytotoxicity in HepG2 cells - 32 hour (AID 1224883). Further: nearly all actives have a fitted effect of over 50% in size. Further: potency means the concentration at half of the fitted maximal effect. The settings on record: CellTox Green fluorescence; series mostly up to 76.8 µM. The essentials: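 Nonlytic assay: viable cells exclude the dye, so fluorescence scales with cell death. HepG2 at 600 cells/well, compounds added after 5 h, signal read across 40 h.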
On to `NC(CSCC(=O)O)C(=O)O` (stereo not given), for which the Potency entry was “inactive”.

For the molecule `O=C(O)CNC(=O)c1ccc([N+](=O)[O-])cc1`, the Potency result is “inactive”.

Consider `N=C(N)c1ccc(OCCCOc2ccc(C(=N)N)cc2)cc1`, for which the Potency entry is “inactive”.

`CCCCCCCCCCCCCCCCC`: the Potency entry was “inactive”.

`CN(C)CCCNCCCN(C)C`: the Potency entry was “inactive”.

For the molecule `COc1ccc2c(c1)c(CC(=O)OCC(=O)O)c(C)n2C(=O)c1ccc(Cl)cc1`, the Potency result is “inactive”.

As for `CCCCOCCOCCOCCCC`, the Potency result is “inactive”.

Regarding `COC(C)(C)CCCC(C)CC=O` (stereo not given), the Potency result is “inactive”.

As for `CCCN1CCCC[C@H]1C(=O)Nc1c(C)cccc1C`, the Potency entry was “inactive”.

`O=C(O)CCCl`: the Potency entry is “inactive”.

Consider `COc1nc(N)nc2c1ncn2[C@@H]1O[C@H](CO)[C@@H](O)[C@@H]1O`, for which the Potency result was “inactive”.

As to `C1OCOCO1`, the Potency entry was “inactive”.

Regarding `Cc1cc2c(cc1S(N)(=O)=O)S(=O)(=O)CCC2`, the Potency result is “inactive”.

Regarding `O=c1n(CCO)c(=O)n(CCO)c(=O)n1CCO`, the Potency result is “inactive and 38.9 µM (active)”.

Regarding `CCCCCCCCCCCCN(CCCCCCCCCCCC)CCCCCCCCCCCC`, the Potency entry was “inactive”.

Take `CCS(=O)(=O)c1ccc(OC)c(C(=O)OC)c1`: the Potency result was “inactive”.

As to `N=C(N)c1ccccc1`, the Potency entry is “inactive”.

As for `CN1C(=O)N(C)C(O)C1O` (stereo not given), the Potency result is “inactive”.

For the molecule `CC(C)NC(=O)NC(C)C`, the Potency entry was “inactive”.

Regarding `Brc1c(NC2=NCCN2)ccc2nccnc12`, the Potency result is “inactive”.

Regarding `CN(C(=O)c1c(O)c2ccccc2n(C)c1=O)c1ccccc1`, the Potency entry is “inactive”.

`CC(C)NCCCC1(C(N)=O)c2ccccc2-c2ccccc21`: the Potency entry is “inactive”.

As for `C=C(C)C(=O)OCCCCCCCC(C)C`, the Potency result was “inactive”.

On to `CC(NC(CCc1ccccc1)C(=O)O)C(=O)N1C(=O)N(C)CC1C(=O)O` (stereo not given), for which the Potency entry is “inactive”.

As for `CCOC(=O)[C@H](CCc1ccccc1)N[C@@H](C)C(=O)N1[C@H](C(=O)O)C[C@@H]2CCC[C@@H]21`, the Potency entry is “inactive”.

For `O=Cc1cccc([N+](=O)[O-])c1`, the Potency result was “inactive”.

Regarding `CC/C=C\CC/C=C/C(OCC)OCC`, the Potency result is “inactive”.

For the molecule `CCCCCSCCCCC`, the Potency result was “inactive”.

With `CCOC(=O)CC(C)=O`, the Potency result is “inactive”.

As to `Cn1cc(S(C)=O)c(=O)c2ccc(F)cc21` (stereo not given), the Potency result is “inactive”.

With `CC(C)CCCC(C)N` (stereo not given), the Potency entry is “inactive”.

For the molecule `COC(=O)c1ccc(C)cc1C1=NC(C)(C(C)C)C(=O)N1` (stereo not given), the Potency result was “inactive”.

Take `CC(C)(O)C(=O)c1ccccc1`: the Potency entry is “inactive”.

With `N#Cc1ccc(C2CCCc3cncn32)cc1` (stereo not given), the Potency result was “inactive”.

`C[C@@H]1CCN(C(=O)[C@H](CCCN=C(N)N)NS(=O)(=O)c2cccc3c2NC[C@H](C)C3)[C@@H](C(=O)O)C1`: the Potency entry is “inactive”.

A short description of another assay: A CellTox Green Cytotoxicity Assay to monitor cytotoxicity in HEK293 cells - 8 hour (AID 1224884). Further: nearly all actives have a fitted effect of over 35% in size. Further: potency means the concentration at half of the fitted maximal effect. The settings on record: CellTox Green fluorescence; series mostly up to 76.8 µM. The method in brief:
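Seeding of HEK293 cells together with cytotoxicity dye preceded a 5 h incubation at 37 C/5% CO2. Test compounds in DMSO were then added and fluorescence monitored across 40 h.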
As to `NC(CSCC(=O)O)C(=O)O` (stereo not given), the Potency result was “inactive”.

For the molecule `O=C(O)CNC(=O)c1ccc([N+](=O)[O-])cc1`, the Potency entry is “inactive”.

For `N=C(N)c1ccc(OCCCOc2ccc(C(=N)N)cc2)cc1`, the Potency result is “inactive”.

Turning to `CCCCCCCCCCCCCCCCC`, the Potency entry was “inactive”.

As to `CN(C)CCCNCCCN(C)C`, the Potency result is “inactive”.

Take `COc1ccc2c(c1)c(CC(=O)OCC(=O)O)c(C)n2C(=O)c1ccc(Cl)cc1`: the Potency result was “inactive”.

`CCCCOCCOCCOCCCC`: the Potency result is “inactive”.

As for `COC(C)(C)CCCC(C)CC=O` (stereo not given), the Potency result was “inactive”.

As for `CCCN1CCCC[C@H]1C(=O)Nc1c(C)cccc1C`, the Potency entry is “inactive”.

On to `O=C(O)CCCl`, for which the Potency result is “inactive”.

Consider `COc1nc(N)nc2c1ncn2[C@@H]1O[C@H](CO)[C@@H](O)[C@@H]1O`, for which the Potency result is “inactive”.

As to `C1OCOCO1`, the Potency result was “inactive”.

With `Cc1cc2c(cc1S(N)(=O)=O)S(=O)(=O)CCC2`, the Potency entry is “inactive”.

On to `O=c1n(CCO)c(=O)n(CCO)c(=O)n1CCO`, for which the Potency result was “inactive and 43.6 µM (active)”.

Take `CCCCCCCCCCCCN(CCCCCCCCCCCC)CCCCCCCCCCCC`: the Potency result is “inactive”.

As for `CCS(=O)(=O)c1ccc(OC)c(C(=O)OC)c1`, the Potency result was “inactive”.

As for `N=C(N)c1ccccc1`, the Potency entry was “inactive”.

As to `CN1C(=O)N(C)C(O)C1O` (stereo not given), the Potency result was “inactive”.

For the molecule `CC(C)NC(=O)NC(C)C`, the Potency result is “inactive”.

Consider `Brc1c(NC2=NCCN2)ccc2nccnc12`, for which the Potency result was “inactive”.

With `CN(C(=O)c1c(O)c2ccccc2n(C)c1=O)c1ccccc1`, the Potency result is “inactive”.

In the case of `CC(C)NCCCC1(C(N)=O)c2ccccc2-c2ccccc21`, the Potency result is “inactive”.

As for `C=C(C)C(=O)OCCCCCCCC(C)C`, the Potency entry is “inactive”.

Take `CC(NC(CCc1ccccc1)C(=O)O)C(=O)N1C(=O)N(C)CC1C(=O)O` (stereo not given): the Potency result is “inactive”.

Regarding `CCOC(=O)[C@H](CCc1ccccc1)N[C@@H](C)C(=O)N1[C@H](C(=O)O)C[C@@H]2CCC[C@@H]21`, the Potency entry is “inactive”.

Regarding `O=Cc1cccc([N+](=O)[O-])c1`, the Potency result was “inactive”.

For `CC/C=C\CC/C=C/C(OCC)OCC`, the Potency entry was “inactive”.

Turning to `CCCCCSCCCCC`, the Potency result is “inactive”.

Take `CCOC(=O)CC(C)=O`: the Potency entry is “inactive”.

With `Cn1cc(S(C)=O)c(=O)c2ccc(F)cc21` (stereo not given), the Potency result is “inactive”.

With `CC(C)CCCC(C)N` (stereo not given), the Potency result is “inactive”.

As for `COC(=O)c1ccc(C)cc1C1=NC(C)(C(C)C)C(=O)N1` (stereo not given), the Potency entry is “inactive”.

Consider `CC(C)(O)C(=O)c1ccccc1`, for which the Potency result is “inactive”.

With `N#Cc1ccc(C2CCCc3cncn32)cc1` (stereo not given), the Potency result is “inactive”.

Consider `C[C@@H]1CCN(C(=O)[C@H](CCCN=C(N)N)NS(=O)(=O)c2cccc3c2NC[C@H](C)C3)[C@@H](C(=O)O)C1`, for which the Potency result was “inactive”.

Another assay can be described thus: qHTS RealTime-Glo MT Cell Viability Assay in HepG2 cells - 16 hour (AID 1224885). Further: nearly all actives have a fitted effect of over 50% in size. To be noted: RealTime-Glo luminescence; series mostly up to 76.8 µM. The essentials: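 Cells + NanoLuc/prosubstrate dispensed (600 cells/well) → 5 h at 37 C/5% CO2 → compounds in DMSO transferred → 40 h incubation at 37 C, luminescence read at 0, 8, 16, 24, 32, 40 h.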
Consider `NC(CSCC(=O)O)C(=O)O` (stereo not given), for which the Potency entry is “inactive”.

For `O=C(O)CNC(=O)c1ccc([N+](=O)[O-])cc1`, the Potency entry is “inactive”.

For the molecule `N=C(N)c1ccc(OCCCOc2ccc(C(=N)N)cc2)cc1`, the Potency entry is “inactive”.

`CCCCCCCCCCCCCCCCC`: the Potency entry was “inactive”.

With `CN(C)CCCNCCCN(C)C`, the Potency entry is “inactive”.

Turning to `COc1ccc2c(c1)c(CC(=O)OCC(=O)O)c(C)n2C(=O)c1ccc(Cl)cc1`, the Potency entry was “inactive”.

Take `CCCCOCCOCCOCCCC`: the Potency entry is “inactive”.

As to `COC(C)(C)CCCC(C)CC=O` (stereo not given), the Potency result is “inactive”.

`CCCN1CCCC[C@H]1C(=O)Nc1c(C)cccc1C`: the Potency result is “inactive”.

Take `O=C(O)CCCl`: the Potency entry is “inactive”.

For `COc1nc(N)nc2c1ncn2[C@@H]1O[C@H](CO)[C@@H](O)[C@@H]1O`, the Potency entry was “inactive”.

In the case of `C1OCOCO1`, the Potency entry is “inactive”.

As for `Cc1cc2c(cc1S(N)(=O)=O)S(=O)(=O)CCC2`, the Potency result is “inactive”.

Consider `O=c1n(CCO)c(=O)n(CCO)c(=O)n1CCO`, for which the Potency result was “inactive”.

Regarding `CCCCCCCCCCCCN(CCCCCCCCCCCC)CCCCCCCCCCCC`, the Potency entry was “inactive”.

As to `CCS(=O)(=O)c1ccc(OC)c(C(=O)OC)c1`, the Potency entry is “inactive”.

For `N=C(N)c1ccccc1`, the Potency entry was “inactive”.

As to `CN1C(=O)N(C)C(O)C1O` (stereo not given), the Potency result is “inactive”.

On to `CC(C)NC(=O)NC(C)C`, for which the Potency result was “inactive”.

Regarding `Brc1c(NC2=NCCN2)ccc2nccnc12`, the Potency result is “inactive”.

`CN(C(=O)c1c(O)c2ccccc2n(C)c1=O)c1ccccc1`: the Potency entry was “inactive”.

Take `CC(C)NCCCC1(C(N)=O)c2ccccc2-c2ccccc21`: the Potency result is “inactive”.

Regarding `C=C(C)C(=O)OCCCCCCCC(C)C`, the Potency result is “inactive”.

Regarding `CC(NC(CCc1ccccc1)C(=O)O)C(=O)N1C(=O)N(C)CC1C(=O)O` (stereo not given), the Potency result is “inactive”.

Consider `CCOC(=O)[C@H](CCc1ccccc1)N[C@@H](C)C(=O)N1[C@H](C(=O)O)C[C@@H]2CCC[C@@H]21`, for which the Potency result was “inactive”.

Regarding `O=Cc1cccc([N+](=O)[O-])c1`, the Potency result was “inactive”.

For `CC/C=C\CC/C=C/C(OCC)OCC`, the Potency result is “inactive”.

For the molecule `CCCCCSCCCCC`, the Potency result was “inactive”.

Regarding `CCOC(=O)CC(C)=O`, the Potency result is “inactive”.

In the case of `Cn1cc(S(C)=O)c(=O)c2ccc(F)cc21` (stereo not given), the Potency result was “inactive”.

For the molecule `CC(C)CCCC(C)N` (stereo not given), the Potency entry is “inactive”.

As to `COC(=O)c1ccc(C)cc1C1=NC(C)(C(C)C)C(=O)N1` (stereo not given), the Potency result is “inactive”.

`CC(C)(O)C(=O)c1ccccc1`: the Potency entry is “inactive”.

Regarding `N#Cc1ccc(C2CCCc3cncn32)cc1` (stereo not given), the Potency entry is “inactive”.

In the case of `C[C@@H]1CCN(C(=O)[C@H](CCCN=C(N)N)NS(=O)(=O)c2cccc3c2NC[C@H](C)C3)[C@@H](C(=O)O)C1`, the Potency result is “inactive”.

For the origin of these results see PubChem BioAssay (Tox21).
